According to the supplement of paper PMC9694430:

Columns and labels:
Test in all cases: thermal shift delta Tm vs DMSO control; higher = stronger stabilization (binding)
Details in all cases: 12.5 µM; protein concentration 2 µM
LOC_OS04G57630-cb004 = tested on: LOC_OS04G57630-cb004
Summary of the method: (§1)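 Compounds dissolved in DMSO were added to purified rice kinase domain constructs, which had been expressed in E. coli, for differential scanning fluorimetry. Each well held 19.5 μl of 2 μM kinase in 100 mM potassium phosphate pH 7.5, 150 mM NaCl, 10% glycerol and 5 × SYPRO Orange. Fluorescence was followed from 25°C to 95°C at a rate of 0.05°C/s. Shifts in Boltzmann-fitted melting temperature are triplicate means relative to DMSO-only protein.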

LOC_OS05G07850-cb002 = tested on: LOC_OS05G07850-cb002
Summary of the method: as §1

LOC_OS05G16824-cb004 = tested on: LOC_OS05G16824-cb004
Summary of the method: as §1

LOC_OS05G28520-cb001 = tested on: LOC_OS05G28520-cb001
Summary of the method: as §1

LOC_OS05G30820-cb001 = tested on: LOC_OS05G30820-cb001
Summary of the method: as §1

LOC_OS05G43570-cb004 = tested on: LOC_OS05G43570-cb004
Summary of the method: as §1

LOC_OS06G16330-cb003 = tested on: LOC_OS06G16330-cb003
Summary of the method: as §1

LOC_OS06G22820-cb001 = tested on: T1, LOC_OS06G22820-cb001
T1 sequence (whole entry): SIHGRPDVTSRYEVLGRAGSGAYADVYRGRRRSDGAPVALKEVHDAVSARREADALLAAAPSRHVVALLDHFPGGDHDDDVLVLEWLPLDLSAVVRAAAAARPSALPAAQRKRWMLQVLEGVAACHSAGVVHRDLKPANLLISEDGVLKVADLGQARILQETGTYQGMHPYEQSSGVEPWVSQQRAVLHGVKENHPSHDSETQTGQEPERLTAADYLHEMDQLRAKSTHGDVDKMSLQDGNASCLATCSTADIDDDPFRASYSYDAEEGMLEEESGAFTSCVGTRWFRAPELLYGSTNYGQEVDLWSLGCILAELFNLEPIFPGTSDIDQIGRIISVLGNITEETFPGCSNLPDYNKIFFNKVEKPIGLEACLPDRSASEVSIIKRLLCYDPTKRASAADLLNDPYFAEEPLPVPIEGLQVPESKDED
Summary of the method: as §1

LOC_OS07G06570-cb004 = tested on: LOC_OS07G06570-cb004
Summary of the method: as §1

LOC_OS07G07230-cb001 = tested on: LOC_OS07G07230-cb001
Summary of the method: as §1

Chain of LOC_OS06G16330-cb003 (as listed by the source): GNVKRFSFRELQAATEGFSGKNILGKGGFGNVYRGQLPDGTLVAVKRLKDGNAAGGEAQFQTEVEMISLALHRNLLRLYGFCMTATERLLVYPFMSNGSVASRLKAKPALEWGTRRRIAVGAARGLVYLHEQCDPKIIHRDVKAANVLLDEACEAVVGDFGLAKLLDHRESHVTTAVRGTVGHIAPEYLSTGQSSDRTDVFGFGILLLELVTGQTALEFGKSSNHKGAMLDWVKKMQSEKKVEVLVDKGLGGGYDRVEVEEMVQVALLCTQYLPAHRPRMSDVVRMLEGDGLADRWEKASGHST

SMILES	thermal shift delta Tm (LOC_OS04G57630-cb004)	thermal shift delta Tm (LOC_OS05G07850-cb002)	thermal shift delta Tm (LOC_OS05G16824-cb004)	thermal shift delta Tm (LOC_OS05G28520-cb001)	thermal shift delta Tm (LOC_OS05G30820-cb001)	thermal shift delta Tm (LOC_OS05G43570-cb004)	thermal shift delta Tm (LOC_OS06G16330-cb003)	thermal shift delta Tm (LOC_OS06G22820-cb001)	thermal shift delta Tm (LOC_OS07G06570-cb004)	thermal shift delta Tm (LOC_OS07G07230-cb001)
Cc1ccc(C(=O)Nc2ccc(CN3CCN(C)CC3)c(C(F)(F)F)c2)cc1C#Cc1cnc2[nH]ncc2c1 [GZD824 Dimesylate]	6.01 °C	13.9 °C	2.52 °C	0.74 °C	2.1 °C	1.6 °C	5.01 °C	0.3 °C	0.65 °C	1.45 °C
CN(C)CCOc1ccc(-c2nc(-c3ccncc3)c(-c3ccc4c(c3)CC/C4=N\O)[nH]2)cc1	0.24 °C	1.09 °C	-2.35 °C	-0.03 °C	0.65 °C	0.64 °C	-0.3 °C	0.47 °C	0.49 °C	0.18 °C
O=C(Nc1ccc(OC(F)(F)F)cc1)c1sccc1NCc1ccnc2ccccc12	0.49 °C	2.25 °C	-0.83 °C	0.05 °C	0.65 °C	0.67 °C	0.61 °C	0.92 °C	0.2 °C	-0.46 °C
C[C@H]1CNC(=O)c2cnn3ccc(nc23)N[C@H](C)c2cc(F)ccc2O1	1.68 °C	10.8 °C	12.5 °C	0.06 °C	0.11 °C	0.56 °C	9.31 °C	-0.23 °C	1.57 °C	0.8 °C
Cn1nccc1Nc1nccc(-c2ccn([C@H](CO)c3ccc(Cl)c(F)c3)c(=O)c2)n1	0.08 °C	2.78 °C	-3.01 °C	1.03 °C	0.26 °C	0.16 °C	0.19 °C	0.56 °C	1.22 °C	0.87 °C
C[C@H](NC(=O)c1c(N)nn2cccnc12)c1cc2cccc(C#Cc3cnn(C)c3)c2c(=O)n1-c1ccccc1	-0.07 °C	0.09 °C	2.93 °C	0.27 °C	0.07 °C	0.11 °C	-0.63 °C	0.3 °C	1.69 °C	0.62 °C
O=c1ncn2nc(Sc3ccc(F)cc3F)ccc2c1-c1c(Cl)cccc1Cl	0.07 °C	0.12 °C	0.83 °C	0.17 °C	0.49 °C	0.49 °C	-0.01 °C	0.66 °C	0.75 °C	0.14 °C
C[C@@H](Oc1cc(-n2cnc3ccc(CN4CCN(C)CC4)cc32)sc1C(N)=O)c1ccccc1C(F)(F)F	1.23 °C	2.4 °C	-4.79 °C	-0.16 °C	0.61 °C	0.21 °C	2.19 °C	0.97 °C	1.02 °C	0.47 °C
C[C@@H]1COC(Nc2ccc3ncnc(Nc4ccc(OCc5nccs5)c(Cl)c4)c3c2)=N1 [Varlitinib]	1.38 °C	3.96 °C	-3.4 °C	0.54 °C	0.94 °C	0.53 °C	1.46 °C	0.8 °C	0.43 °C	0.26 °C
Cc1cc(Nc2cc(N3CCN(C)CC3)nc(/C=C/c3ccccc3)n2)n[nH]1 [ENMD-2076 L-(+)-Tartaric acid]	4.1 °C	11.2 °C	10.9 °C	5.68 °C	1.55 °C	0.7 °C	5.83 °C	0.62 °C	1.73 °C	0.39 °C
CCn1c(=O)c(-c2ccc(-c3cncs3)cc2Cl)cc2cnc(Nc3ccc(N4CCN(C)CC4)cc3)nc21	0.31 °C	1.19 °C	0.07 °C	0.25 °C	0.51 °C	0.24 °C	-0.19 °C	0.67 °C	0.84 °C	0.19 °C
CNS(=O)(=O)Nc1nccc(Cc2c(C)c3ccc(Oc4ncccn4)cc3oc2=O)c1F	0.3 °C	0.16 °C	-1.72 °C	0.32 °C	0.47 °C	0.49 °C	0.47 °C	0.62 °C	1.63 °C	0.51 °C
CCS(=O)(=O)Nc1ccc2c(c1)/C(=C(/Nc1ccc(CN3CCCCC3)cc1)c1ccccc1)C(=O)N2 [Hesperadin]	7.62 °C	11.8 °C	16.8 °C	-0.02 °C	2.48 °C	0.56 °C	13.1 °C	0.6 °C	0.84 °C	-0.17 °C
CC(C)(C)c1nc(-c2cccc(NS(=O)(=O)c3c(F)cccc3F)c2F)c(-c2ccnc(N)n2)s1	1.63 °C	9.38 °C	8.29 °C	0.83 °C	3.66 °C	0.62 °C	3.39 °C	0.62 °C	0.8 °C	0.6 °C
C=CC(=O)Nc1cccc(Oc2nc(Nc3ccc(N4CCN(C)CC4)cc3)ncc2Cl)c1	1.97 °C	11.6 °C	8.96 °C	4.43 °C	1.14 °C	0.72 °C	5.65 °C	0.76 °C	0.79 °C	1.03 °C
COc1cc2ncc(-c3ccccc3)nc2cc1OC [Tyrphostin AG 1296]	0.05 °C	5.59 °C	2.99 °C	-0.06 °C	0.8 °C	0.08 °C	2.24 °C	0.24 °C	1.65 °C	0.83 °C
Nc1nc(Nc2ccc(S(N)(=O)=O)cc2)nn1C(=O)c1c(F)cccc1F	1.19 °C	12.5 °C	8.94 °C	0.98 °C	1.95 °C	0.82 °C	8.67 °C	-0.12 °C	1.81 °C	0.21 °C
CC(C)[C@H](CO)Nc1nc(Nc2cccc(Cl)c2)c2ncn(C(C)C)c2n1 [Purvalanol A]	1.65 °C	4.54 °C	10.1 °C	1.68 °C	2.51 °C	0.79 °C	2.99 °C	0.25 °C	0.14 °C	-0.31 °C
COc1cc(Nc2c(C#N)cnc3cc(OCCCN4CCN(C)CC4)c(OC)cc23)c(Cl)cc1Cl [Bosutinib (SKI-606)]	-0.3 °C	0.13 °C	-0.71 °C	0.48 °C	0.5 °C	0.48 °C	-0.26 °C	0.74 °C	0.61 °C	0.26 °C
CC(C)n1ncnc1-c1cn2c(n1)-c1ccc(O[C@@H](C)C(N)=O)cc1OCC2	-0.03 °C	-0.96 °C	-0.54 °C	0.38 °C	0.25 °C	0.23 °C	-0.02 °C	0.43 °C	0.88 °C	0.22 °C
